Screens as filed in PubChem BioAssay.
Sampled rows, rich in hits. Any-hit rate of the full collection: about 19%.
HT1080 IDH1KD tx – kills HT-1080 cells with IDH1 knockdown | 360,000 compounds, 2% hits | HT-1080 IDH1 knockdown viability, ATP luminescence, 48 h | Potency, µM (doses to about 46.1 µM), for inactives: at the highest dose activity, negative = toxicity, usual class: cytotoxic;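 also: potency is read from the fitted curve at half-maximal effect; 0% = DMSO wells and -100% = cell-free medium wells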
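In this qHTS, HT-1080 cells depleted of IDH1 are exposed for 48 h at 37 °C to compound titrations. Toxicity is scored from CellTiter-Glo luminescence, with DMSO as full viability and medium alone as none.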
TDP1 cell CPT – growth inhibition of DT40 Tdp1-/-;hTDP1 cells with camptothecin (screen for TDP1 inhibitors) | Potency, µM (highest dose often 46.2 µM), for the others: at the top dose activity change, negative = growth inhibition, hits mostly inhibitors | chicken DT40 Tdp1-/-;hTDP1 cells + 20 nM CPT, ATP luminescence, 48 h | 420,000 compounds, 12% hits; also: potency is read from the fitted curve at half-maximal effect; nearly all actives have a fitted effect of over 55% in size
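Chicken DT40 Tdp1-/- cells complemented with human TDP1, 400 cells/well, exposed to compounds plus 20 nM camptothecin for at least 48 h at 37 C; viability read as ATP content by CellTiter-Glo luminescence.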
ELG1 repair inh – inhibitors of ELG1-dependent DNA repair in HEK293T cells; HEK293T ELG1-luciferase reporter, luminescence, 16 h; DNA damage induced by 5-fluorouridine; 330,000 compounds, 2.3% hits; Potency, µM (top dose mostly 46.1 µM), for inactives: top-dose activity change, negative = inhibition, actives largely listed as inhibitors; also: potency is read from the fitted curve at half-maximal effect; nearly all actives have a fitted effect of over 55% in size
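5-Fluorouridine DNA damage + compound/DMSO, 2,000 cells/well, 16 h, 37 °C/5% CO2. ONE-Glo, 30 min RT, luminescence. Readout = decrease in reporter signal.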
IL-1B inflam inh – blocks inflammasome-driven IL-1 beta release. THP-1 LPS/ATP IL-1B secretion, AlphaLISA, 16 h; active compounds read low. activity change, % at 57.5 µM. 360,000 compounds, 4.7% hits; in the data active = activity change below about -50%; inconclusive = mostly about -30% to -49%
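Secreted IL-1B measured by AlphaLISA bead assay after 16 h compound exposure of THP-1 cells; compounds (final up to 57.5 uM) added 1 h before LPS (250 ng/mL) and ATP (1.25 mM) stimulation; lower signal means less secretion.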
DT40 TDP1 no CPT – qHTS for Inhibitors of human tyrosyl-DNA phosphodiesterase 1 (TDP1): qHTS in cells in absence of CPT; Potency, µM (series often up to 46.2 µM), inactives show at the top dose activity change, negative = growth inhibition, most hits filed as inhibitors; DT40 Tdp1-/- hTDP1 cells, no CPT, ATP luminescence, 48 h; 420,000 compounds, 15% hits; also: potency is read from the fitted curve at half-maximal effect; nearly all actives have a fitted effect of over 55% in size
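Growth of hTDP1-complemented DT40 Tdp1-knockout cells is measured by ATP luminescence after at least 48 hr compound exposure at 37 °C, with DMSO substituting for the 20 nM CPT used in the parallel screen.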
HT1080NT lethal – kills 2HG-producing HT-1080-NT fibrosarcoma cells; HT-1080-NT fibrosarcoma viability, CellTiter-Glo ATP luminescence, 48 h; Potency, µM (top dose mostly 46.1 µM), without a hit: at the highest dose activity, negative = less viability, hits mostly cytotoxic; 360,000 compounds, 1.6% hits; AID 686970;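 also: NT is the 2HG producing partner of a matched IDH1 knockdown line; potency is read from the fitted curve at half-maximal effect; 0% = DMSO-treated cells and -100% = media-only wells without cells; nearly all actives have a fitted effect of over 55% in size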
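Viability of the 2HG-overproducing fibrosarcoma line after 48 hours of compound exposure at 37 degrees C was determined by luminescence with CellTiter-Glo, and concentration-effect curves were then fitted and categorized.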
* hit, by the source's call; u = inconclusive; x = not tested or not shown. Unless noted, calls follow the shape of the dose curve; as a rule, active = well fitted curve in the direction sought with a large enough effect; inconclusive = small, poorly fitted or top-dose-only effect, or another doubt; inactive = no such curve, though single readings can be large; an effect the other way counts as inactive or inconclusive. Unless noted, % is scaled to controls: 0 for no effect and ±100 for the full control effect.

SMILES	HT1080 IDH1KD tx	TDP1 cell CPT	ELG1 repair inh	IL-1B inflam inh	DT40 TDP1 no CPT	HT1080NT lethal
O=C1CCc2cc(NS(=O)(=O)c3ccc(F)cc3)cc3c2N1CCC3	3%	u	17%	20	u	6%
O=c1oc2ccccc2c(N2CCCCC2)c1[N+](=O)[O-]	14%	16µM*	-2%	-50*	16µM*	8%
CCOC(=O)C1=C(C)NC(=S)NC1c1ccc(OC(=O)c2ccco2)cc1 (stereo not drawn)	2%	0%	19%	12	-25%	5%
CCOc1ccc(-c2nnc(SCC(=O)NCCc3ccccc3)nc2-c2ccc(OCC)cc2)cc1	x	-11%	x	x	-26%	x
CC[C@H](C)/C=C/C1=CC2=C(Cl)C(=O)[C@@]3(C)OC(=O)C(C(=O)[C@H](C)[C@@H](C)O)=C3C2=CO1	-16%	u	x	-3	18µM*	1%
CCCOC(=O)c1c(NC(=O)CCC(=O)O)sc2c1CCCCC2	12%	19%	13%	9	-8%	15%
COc1cc(NS(=O)(=O)c2ccc3c(c2)C(C)(C)C(=O)N3C)cc(OC)c1	1%	-2%	27%	25	-5%	0%
O=C(C[N+]1(CCO)CCOCC1)c1ccc2ccccc2c1	x	6%	x	x	-23%	x
COc1cccc(NC2c3ccccc3C(=O)N2Cc2ccco2)c1 (stereo not drawn)	-2%	21µM*	-16%	0	23µM*	-5%
Cc1ccccc1Nc1nnc(SCC(=O)NCC2CCCO2)s1 (stereo not drawn)	16%	2%	1%	19	0%	3%
Oc1ccc(/C=N\Nc2nncc(-c3ccccc3)n2)cc1	u	u	14%	u	u	u
Cc1ccc(NC(=O)Nc2cccs2)c(C)c1	x	15µM*	x	x	u	x
CN(C)c1ccc(CNC(=O)C2CCN(Cc3cc4ccccc4n3Cc3ccccc3)CC2)cc1	x	16µM*	x	x	13µM*	x
COc1ccc(C(=O)N2CCc3cc(OC)c(OC)cc3C2c2ccc(OC)c(OC)c2)cc1 (stereo not drawn)	u	u	-10%	-51*	u	-24%
CCN(C[C@H]1N[C@@](Cc2ccccc2)(C(=O)OC)[C@H]2C(=O)N(Cc3ccccc3)C(=O)[C@@H]12)C(=O)c1ccc(F)cc1	3%	16µM*	u	-17	u	5%
COc1ccc(N2CC(NC(=O)c3ccc(S(=O)(=O)N4CCOCC4)cc3)CC2=O)cc1 (stereo not drawn)	x	-26%	x	x	u	x
CCCN(Cc1ccccc1)C(=S)Nc1ccc(F)cc1	1%	13%	-8%	-10	-11%	15%
COc1ccc(-c2[nH]c(-c3ccccc3)nc2SCC(=O)Nc2ccc3c(c2)OCCO3)cc1	x	13µM*	x	x	16µM*	x
CCc1cccc(-n2c(=O)c3cccnc3n2CC(=O)Nc2ccc(OC)c(Cl)c2)c1	x	21µM*	x	x	26µM*	x
Nc1nc(SCc2ccccc2[N+](=O)[O-])c2ncn(Cc3ccccc3)c2n1	u	u	x	-21	u	u
CN1CCC(N(C)C(=O)/C=C/c2cn(-c3ccccc3)nc2-c2cccs2)CC1	18µM*	u	8%	-91*	23µM*	26µM*
Cc1onc(-c2ccccc2)c1C(=O)OCC(=O)c1ccc(F)cc1	0%	u	x	7	23µM*	3%
